Each structure is given as a SMILES string. Over roughly 110,000 compounds, “z-score” has its median near -0.1; the highest 2% begin near 2. The list comes from a sample in which the highest values are over-represented; it also holds similar structures and randomly drawn compounds. Active and inactive are the calls of the source.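 How the source made its calls: active means z-score in the third read window above 3 or below -3; inactive means the rest.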

Chain of Metabotropic glutamate receptor 8 (Rattus norvegicus) (P70579 whole entry, looked up): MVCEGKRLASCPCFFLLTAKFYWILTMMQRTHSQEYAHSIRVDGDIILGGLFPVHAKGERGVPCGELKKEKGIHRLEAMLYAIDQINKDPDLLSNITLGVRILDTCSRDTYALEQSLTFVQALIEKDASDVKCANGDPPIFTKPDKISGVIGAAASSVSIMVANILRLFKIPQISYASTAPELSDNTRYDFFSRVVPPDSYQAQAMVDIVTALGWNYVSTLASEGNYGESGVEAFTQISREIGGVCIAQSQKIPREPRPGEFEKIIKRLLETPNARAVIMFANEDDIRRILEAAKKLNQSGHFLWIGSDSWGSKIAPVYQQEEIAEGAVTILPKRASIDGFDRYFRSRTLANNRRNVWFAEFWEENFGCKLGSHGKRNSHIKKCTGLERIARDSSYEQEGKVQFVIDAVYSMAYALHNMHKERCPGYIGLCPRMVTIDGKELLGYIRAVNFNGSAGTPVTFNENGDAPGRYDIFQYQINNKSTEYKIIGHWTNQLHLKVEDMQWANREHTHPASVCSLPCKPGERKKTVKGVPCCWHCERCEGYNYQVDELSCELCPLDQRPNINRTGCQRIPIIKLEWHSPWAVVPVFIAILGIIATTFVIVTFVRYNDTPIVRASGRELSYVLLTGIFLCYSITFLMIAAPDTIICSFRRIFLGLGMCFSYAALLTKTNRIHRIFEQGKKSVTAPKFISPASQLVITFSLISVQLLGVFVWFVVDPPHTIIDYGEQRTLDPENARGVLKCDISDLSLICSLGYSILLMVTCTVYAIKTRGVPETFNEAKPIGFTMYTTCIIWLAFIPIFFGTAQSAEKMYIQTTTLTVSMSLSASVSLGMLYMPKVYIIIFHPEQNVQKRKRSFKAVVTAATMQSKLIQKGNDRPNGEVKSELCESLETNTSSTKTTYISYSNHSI

The experiment has as its target Metabotropic glutamate receptor 8 (Rattus norvegicus) (UniProt P70579). The experiment in a line: rat mGluR8 modulators via GIRK flux, primary screen, cell-based, thallium flux, HTS (AID 488969). The conditions noted are these: HEK293 rat mGluR8, GIRK (G protein-gated inwardly rectifying potassium channel) thallium flux, FluoZin2; at 10 µM; stronger effect = higher value; submaximal glutamate (EC20) added with thallium.
`CCOC(=O)c1nn(-c2ccccc2)c(=O)cc1SC(C)C` registered a z-score of -0.0576.

`Cc1ccc(C(=O)Nc2nc(=O)n(C(=O)C3CC3)s2)cc1` yielded a z-score of -0.185.

The compound `C/C(=N\OC(=O)c1ccc(Cl)cc1)c1nccs1` gave a z-score of -0.0963.

Regarding `O=C(NC(=S)NCCN1CCOCC1)c1ccccc1Cl`, the z-score is -0.177.

In turn, `CCn1nc(C(=O)N2CCN(Cc3ccc4c(c3)OCO4)CC2)c2ccccc2c1=O` had a z-score of -0.474.

Regarding `CCOC(=O)CSc1nc(-c2ccc3c(c2)OCO3)ccc1C#N`, the z-score was -0.00752.

In the case of `O=C(COc1ccc(Br)cc1Br)NC(=S)N1CCCc2ccccc21`, the z-score is 4.66 (active).

`Cc1cccc(/C=C2\CS/C(=C\c3cccc(C)c3)C2=O)c1` registered a z-score of -0.0758.

Turning to `Cc1cc(=O)[nH]c(SCC(=O)Nc2nc(-c3ccccc3)c(-c3ccccc3)o2)n1`, the z-score is -1.38.

For the compound `COc1cc2cnncc2cc1OC`, the z-score was 3.21 (active).

The compound `COc1cc(/C=N/NC(=O)c2ccc([N+](=O)[O-])cc2Cl)cc(Br)c1O` yielded a z-score of 0.0738.

`CN1C(=O)C(O)(C2OC(C)(C)CCC2=O)c2ccccc21` (configuration not stated) yielded a z-score of -0.0799.

Regarding `Cc1ccc(C(=O)N(Nc2nc3ccccc3s2)C(=O)c2ccc(C)cc2)cc1`, the z-score was 0.0589.

On to `COc1cccc(N2CCN(c3c4c(nc5ncnn35)CCC4)CC2)c1`, for which the z-score was 5.19 (active).

Take `Cc1cccc(NC(=O)CN2C(=O)N/C(=C/c3ccc(C)o3)C2=O)c1`: the z-score amounted to 0.0879.

Regarding `CCN1C(=O)/C(=C/c2ccc(C)s2)NC1=S`, the z-score is 15.1 (active).

In turn, `COc1ccc(/C=N/c2oc(-c3ccccc3)cc2C#N)cc1OC` had a z-score of 0.0441.

Compound `COc1ccc(NS(=O)(=O)c2cc(S(C)(=O)=O)ccc2C)cc1` came in with a z-score of -0.235.

`CC(C)(C)OC(=O)COc1cc(O)c2c(=O)cc(-c3ccccc3)oc2c1`: the z-score was 4.76 (active).

On to `N#Cc1c(-n2cccc2/C=N/O)sc2c1CCCC2`, for which the z-score is -0.27.

Turning to `CCCCn1c(SCC(=O)NCc2ccco2)nc2ccccc2c1=O`, the z-score is 6.36 (active).

Consider `COc1cccc(C(=O)Nc2ccccc2)c1`, for which the z-score is -0.0644.

The compound `Cc1nc(N2CCN(C)CC2)c2sc(=S)n(C)c2n1` registered a z-score of 0.624.

For the compound `CCn1c(=NC(=O)CSC(C)=O)sc2ccccc21`, the z-score is 3.49 (active).

The compound `O=[N+]([O-])c1ccc(COc2cccc(CNc3ccc(Br)cc3)c2)cc1` had a z-score of 0.133.

On to `CCc1cccc2c(C(=O)COC(=O)c3ccc(O)cc3)c[nH]c12`, for which the z-score was -0.12.

In turn, `COC(=O)C(C)C1Sc2ccccc2NC1=O` (configuration not stated) showed a z-score of -0.34.

As to `Cc1ccn2c(NC3CCCCC3)c(C(C)C)nc2c1`, the z-score stood at 2.52.

Turning to `Cc1cccc(C(=O)NC(=S)Nc2ccccc2C(F)(F)F)c1`, the z-score was 3.38 (active).

`O=C(NNc1c2ccccc2nc2ccccc12)c1ccc(O)cc1O` had a z-score of 0.0188.

`O=S1(=O)C[C@@H](O)[C@@H](Nc2ccc(Cl)cc2)C1` gave a z-score of -0.343.

In the case of `O=c1n(Cc2ccc(Cl)cc2)c2sc3c(c2c2ncnn12)CCCC3`, the z-score was -0.595.

Turning to `CN1C(=O)/C(=C/c2ccc3c(c2)OCO3)N=C1c1ccccc1`, the z-score is 0.393.

As to `Cc1ccc(C(=O)NNC(=S)NC(=O)COc2ccccc2)cc1`, the z-score is 6.25 (active).

Turning to `O=C(Nc1nnc(-c2ccc3c(c2)CCCC3)o1)c1ccccc1`, the z-score is 15.5 (active).

As to `CN1C2C=C3C(C#N)=C(N)C(C#N)(C#N)[C@H](c4c(F)cccc4F)[C@H]3C1CC2` (some centres not stated), the z-score is -0.484.

In the case of `CCOC(=O)C1=NN(C(=O)c2ccc(C)cc2)C(O)(c2ccc(Cl)cc2)C1` (configuration not stated), the z-score was 10.4 (active).

`CCN(CC)CCCNC(=O)c1cc2c(=O)n(C)c3ccccc3c2n1C` returned a z-score of 1.21.

As for `CCc1ccc(S(=O)(=O)NCCc2csc(-c3cccnc3)n2)s1`, the z-score is -0.459.

`CCOC(=O)C1C(=O)CC(C)(O)C(C(=O)OCC)C1c1ccc(N(CC)CC)cc1` (configuration not stated) displayed a z-score of -0.205.

Compound `Nc1nc2n(n1)C(c1ccco1)CC(c1ccccc1)N2` (configuration not stated) returned a z-score of -0.0773.

Regarding `Cn1cc(-c2nc3ccccc3[nH]2)c2ccccc21`, the z-score is -1.41.

Regarding `Cc1c(NCc2cc(Cl)ccc2O)c(=O)n(-c2ccccc2)n1C`, the z-score was -0.0479.

The compound `COC(=O)c1sc(Nc2ccccc2)nc1C` registered a z-score of -0.75.

`CC(C)(C)c1ccc2c(c1)C(=O)c1ccccc1C2=O` registered a z-score of -0.283.

`Cc1ccc2[nH]c(=O)c(C(c3nnnn3C(C)(C)C)N3CCN(C(=O)c4ccco4)CC3)cc2c1` (configuration not stated) came in with a z-score of -0.0115.

Take `O=C(N/N=C/c1c(Cl)cccc1Cl)c1ccc(F)cc1`: the z-score is -0.476.

Compound `COc1cc(OC)cc(-c2nnc(SCC(=O)N3CCCC3)o2)c1` registered a z-score of -0.103.

In turn, `Cn1ncc(Br)c1C(=O)OCC(=O)Nc1nc(-c2ccccc2)cs1` registered a z-score of -0.654.

As to `O=C(Nc1ccccc1)C1=C(O)CC(c2ccc(Cl)cc2)N2CCN=C12` (configuration not stated), the z-score came to -0.724.

As for `O=C1c2ccccc2NC(c2ccc(-c3cccc(Cl)c3)o2)N1O` (configuration not stated), the z-score came out at 2.57.

`CC(C)N1CCC(=NNc2ccc(S(=O)(=O)N3CCOCC3)cc2[N+](=O)[O-])CC1` registered a z-score of 0.0912.

In the case of `CCOc1ccc(C(=O)C(c2ccccc2)N2CCOCC2)cc1` (configuration not stated), the z-score was -0.418.

The compound `COc1ccc(C)cc1NC(=O)C(Sc1ccccc1)c1ccccc1` (configuration not stated) came in with a z-score of 0.296.

`O=C(N/N=C/c1ccc2cccc(OCc3ccccc3)c2n1)c1ccc(Cl)cc1` gave a z-score of 0.327.

Compound `COc1ccccc1CNC(=O)/C=C/c1cc2c(cc1Br)OCO2` displayed a z-score of -0.0108.

In the case of `O=C(CSc1nc(-c2ccccc2)c(-c2ccccc2)[nH]1)NCc1ccco1`, the z-score came out at -0.317.

`O=C(Oc1ccccc1)c1cc2ccccc2o1` displayed a z-score of 2.68.

`O=C(Nc1nc2c(s1)CCCC2)c1cccs1` showed a z-score of 0.315.

`O=c1c2ccccc2nc(-c2ccc(Cl)cc2)n1C1CCS(=O)(=O)C1` (configuration not stated) gave a z-score of -0.341.

`CCN(CC)c1ccc2cc(C(N)=O)c(=O)oc2c1` displayed a z-score of -0.0435.

In turn, `CC(C)CNS(=O)(=O)c1ccc(S(=O)(=O)NC2CCOC(C)(C)C2)cc1` (configuration not stated) registered a z-score of -0.235.

On to `COc1ccc(-c2c[n+]3c4n2CCCCC4=C(c2ccccc2)C3)cc1`, for which the z-score came to 2.82.

Turning to `CCCCn1c(SCC(N)=O)nc2c(sc3ccccc32)c1=O`, the z-score was 3.23 (active).

`CCOc1nc(S(=O)(=O)c2ccc(C)cc2)c(Cl)s1` came in with a z-score of -0.802.

Compound `CC1c2c([nH]c3ccccc23)CCC1C(=O)O` (configuration not stated) displayed a z-score of 0.673.

As to `COc1ccccc1/C=C/C(=O)NC(=S)Nc1ccc(S(=O)(=O)N(C)c2ccccc2)cc1`, the z-score was 0.119.

For `CSc1nnc(-c2cc3c(s2)-c2ccccc2CC3)o1`, the z-score is 0.0264.

`CCOC(=O)c1c(NC(=O)c2ccccc2N(C)S(=O)(=O)c2ccccc2)sc2c1CCCC2`: the z-score is -0.168.

Turning to `COc1cc(NC(=O)c2ccco2)ccc1NC(=O)C(C)C`, the z-score is 0.332.

`CCCNC(=S)Nc1ccc(Cl)cc1C` showed a z-score of -0.142.

In the case of `COC(=O)c1c(NC(=O)c2ccccc2N(C)S(=O)(=O)c2ccccc2)sc2c1CCCC2`, the z-score turned out to be -0.215.

The values above are taken from PubChem BioAssay AID488969 (Vanderbilt High Throughput Screening Facility, 2010).
